Experimental data from PubChem BioAssay (Tox21).
Inconclusive results are not listed. The source made the active and inactive calls. Calls come from the whole dose curve; as a rule, active = well fitted curve in the direction sought with a large enough effect in the repeat runs; inconclusive = weak or mixed curves; inactive = no such curve, though single readings can be large; an effect the other way counts as inactive or inconclusive.

What was measured:
[1] = A CellTox Green Cytotoxicity Assay to monitor cytotoxicity in HEK293 cells - 40 hour (AID 1224871); note: nearly all actives have a fitted effect of over 45% in size; note: potency is the fitted concentration of half-maximal effect
Outline: (§1)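 Fluorescence from a DNA-binding dye excluded by viable cells was measured repeatedly in the same HEK293 wells (600 cells/well) during continuous compound exposure at 37 C. Each assay gives one read point: 0, 8, 16, 24, 32 or 40 h.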

[2] = qHTS RealTime-Glo MT Cell Viability Assay in HEK293 cells - 16 hour (AID 1224872); note: top concentration of the series differs between compounds; nearly all actives have a fitted effect of over 50% in size
Outline: (§2)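 Cells + reagent dispensed (600 cells/well, HEK293) → 5 h at 37 C/5% CO2 → 23 nL compound in DMSO pinned → 40 h at 37 C → luminescence read at 0, 8, 16, 24, 32, 40 h.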

[3] = qHTS RealTime-Glo MT Cell Viability Assay in HEK293 cells - 40 hour (AID 1224874); settings: RealTime-Glo luminescence; max response: stronger effect = lower value; note: nearly all actives have a fitted effect of over 50% in size; note: potency is the fitted concentration of half-maximal effect
Outline: (§3)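 Luminescence, which tracks viable cell number through reduction of the prosubstrate to a NanoLuc substrate, was read over continuous 37 C culture. Cells (600/well) were premixed with reagent and rested 5 h before 23 nL of compound in DMSO was pinned.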

[4] = A CellTox Green Cytotoxicity Assay to monitor cytotoxicity in HEK293 cells - 24 hour (AID 1224875); note: nearly all actives have a fitted effect of over 45% in size; note: potency is the fitted concentration of half-maximal effect
Outline: as §1

[5] = A CellTox Green Cytotoxicity Assay to monitor cytotoxicity in HepG2 cells - 16 hour (AID 1224876); note: nearly all actives have a fitted effect of over 45% in size; note: potency is the fitted concentration of half-maximal effect
Outline: (§4)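 Real-time cytotoxicity: fluorescence of a cell-impermeant cyanine dye binding DNA of dead HepG2 cells, measured repeatedly (0–40 h) during compound exposure at 37 C. Cells seeded 600/well with reagent, dosed after 5 h.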

[6] = qHTS RealTime-Glo MT Cell Viability Assay in HepG2 cells - 32 hour (AID 1224877); note: nearly all actives have a fitted effect of over 55% in size; note: potency is the fitted concentration of half-maximal effect
Outline: (§5)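 Real-time, nonlytic viability: 600 HepG2 cells/well mixed with NanoLuc enzyme plus prosubstrate; 5 h settle, compound (DMSO) added by pintool; luminescence monitored over 40 h at 37 C.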

[7] = A CellTox Green Cytotoxicity Assay to monitor cytotoxicity in HepG2 cells - 24 hour (AID 1224878); note: nearly all actives have a fitted effect of over 45% in size; note: potency is the fitted concentration of half-maximal effect
Outline: as §4

[8] = A CellTox Green Cytotoxicity Assay to monitor cytotoxicity in HepG2 cells - 40 hour (AID 1224879); note: nearly all actives have a fitted effect of over 40% in size; note: potency is the fitted concentration of half-maximal effect
Outline: as §4

[9] = A CellTox Green Cytotoxicity Assay to monitor cytotoxicity in HEK293 cells - 32 hour (AID 1224881); note: nearly all actives have a fitted effect of over 40% in size; note: potency is the fitted concentration of half-maximal effect
Outline: as §1

[10] = A CellTox Green Cytotoxicity Assay to monitor cytotoxicity in HepG2 cells - 0 hour (AID 1224882); note: nearly all actives have a fitted effect of over 35% in size
Outline: as §4

[11] = A CellTox Green Cytotoxicity Assay to monitor cytotoxicity in HepG2 cells - 32 hour (AID 1224883); note: nearly all actives have a fitted effect of over 50% in size; note: potency is the fitted concentration of half-maximal effect
Outline: as §4

[12] = A CellTox Green Cytotoxicity Assay to monitor cytotoxicity in HEK293 cells - 8 hour (AID 1224884); note: nearly all actives have a fitted effect of over 35% in size; note: potency is the fitted concentration of half-maximal effect
Outline: as §1

[13] = qHTS RealTime-Glo MT Cell Viability Assay in HepG2 cells - 16 hour (AID 1224885); note: nearly all actives have a fitted effect of over 50% in size; note: potency is the fitted concentration of half-maximal effect
Outline: as §5

[14] = qHTS RealTime-Glo MT Cell Viability Assay in HEK293 cells - 24 hour (AID 1224886); note: nearly all actives have a fitted effect of over 50% in size; note: potency is the fitted concentration of half-maximal effect
Outline: as §2

[15] = qHTS RealTime-Glo MT Cell Viability Assay in HEK293 cells - 8 hour (AID 1224887)
Outline: as §3

[16] = A CellTox Green Cytotoxicity Assay to monitor cytotoxicity in HEK293 cells - 16 hour (AID 1224888); note: nearly all actives have a fitted effect of over 35% in size; note: potency is the fitted concentration of half-maximal effect
Outline: as §1

[17] = A CellTox Green Cytotoxicity Assay to monitor cytotoxicity in HepG2 cells - 8 hour (AID 1224890); note: nearly all actives have a fitted effect of over 45% in size; note: potency is the fitted concentration of half-maximal effect
Outline: as §4

[18] = qHTS RealTime-Glo MT Cell Viability Assay in HEK293 cells - 0 hour (AID 1224880)
Outline: as §3

[19] = qHTS RealTime-Glo MT Cell Viability Assay in HepG2 cells - 8 hour (AID 1224873); note: nearly all actives have a fitted effect of over 55% in size
Outline: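 HepG2 cells (600/well) mixed with RealTime-Glo MT reagent, settled 5 h at 37 C/5% CO2 before compound addition. Nonlytic NanoLuc luminescence from viable-cell prosubstrate reduction read repeatedly during 40 h treatment at 37 C.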

[20] = qHTS RealTime-Glo MT Cell Viability Assay in HepG2 cells - 0 hour (AID 1224889); note: nearly all actives have a fitted effect of over 50% in size; note: potency is the fitted concentration of half-maximal effect
Outline: as §5
% is set by controls: 0 for no effect and ±100 for the full control effect.

II
inactive: Potency [2] | max response [3] -3.85% | Potency [10] | Potency [14] | Potency [15]
active: Potency [1] 38.9 µM | Potency [4] 38.9 µM | Potency [5] 38.9 µM | Potency [6] 7.76 µM | Potency [7] 34.7 µM | Potency [8] 38.9 µM | Potency [9] 38.9 µM | Potency [11] 38.9 µM | Potency [12] 34.7 µM | Potency [13] 27.5 µM | Potency [16] 38.9 µM | Potency [17] 38.9 µM

C=CC(=O)OCCCCO
inactive: Potency [1] | Potency [2] | max response [3] 18.2% | Potency [4] | Potency [5] | Potency [6] | Potency [7] | Potency [8] | Potency [18] | Potency [9] | Potency [10] | Potency [11] | Potency [12] | Potency [13] | Potency [14] | Potency [15] | Potency [17]

C=CC(=O)NCNC(=O)C=C
inactive: Potency [1] | Potency [2] | Potency [19] | Potency [4] | Potency [5] | Potency [6] | Potency [7] | Potency [18] | Potency [9] | Potency [10] | Potency [11] | Potency [12] | Potency [13] | Potency [14] | Potency [15] | Potency [16] | Potency [20] | Potency [17]

CCOP(=O)(OCC)O/C(=C/Cl)c1ccc(Cl)cc1Cl
inactive: Potency [1] | Potency [19] | Potency [4] | Potency [5] | Potency [6] | Potency [7] | Potency [8] | Potency [18] | Potency [9] | Potency [10] | Potency [11] | Potency [12] | Potency [13] | Potency [20] | Potency [17]
active: Potency [3] 19.5 µM | Potency [14] 24.5 µM

Cc1ccc(-c2c(Cl)nc(C#N)n2S(=O)(=O)N(C)C)cc1
inactive: Potency [1] | Potency [2] | Potency [19] | Potency [4] | Potency [5] | Potency [6] | Potency [7] | Potency [8] | Potency [18] | Potency [9] | Potency [10] | Potency [11] | Potency [12] | Potency [13] | Potency [14] | Potency [15] | Potency [16] | Potency [17]

N#Cc1cc(I)c(O)c(I)c1
inactive: Potency [1] | Potency [19] | Potency [4] | Potency [5] | Potency [6] | Potency [7] | Potency [8] | Potency [18] | Potency [9] | Potency [10] | Potency [11] | Potency [12] | Potency [13] | Potency [15] | Potency [16] | Potency [20] | Potency [17]

C=CCC1([C@H](C)CCC)C(=O)NC(=O)NC1=O
inactive: Potency [2] | Potency [19] | max response [3] -11.9% | Potency [4] | Potency [5] | Potency [6] | Potency [7] | Potency [8] | Potency [18] | Potency [9] | Potency [10] | Potency [11] | Potency [12] | Potency [13] | Potency [14] | Potency [15] | Potency [16] | Potency [20] | Potency [17]

COP(=S)(Oc1cc(Cl)c(Br)cc1Cl)c1ccccc1 (configuration not stated)
inactive: Potency [1] | Potency [19] | Potency [4] | Potency [6] | Potency [18] | Potency [9] | Potency [12] | Potency [13] | Potency [16]

O=[N+]([O-])c1ccc(F)c([N+](=O)[O-])c1
inactive: Potency [1] | Potency [19] | Potency [4] | Potency [5] | Potency [6] | Potency [7] | Potency [8] | Potency [9] | Potency [10] | Potency [11] | Potency [12] | Potency [13] | Potency [16] | Potency [20] | Potency [17]

c1ccoc1
inactive: Potency [2] | Potency [19] | max response [3] -1.82% | Potency [4] | Potency [5] | Potency [6] | Potency [7] | Potency [8] | Potency [18] | Potency [9] | Potency [10] | Potency [11] | Potency [12] | Potency [13] | Potency [14] | Potency [15] | Potency [17]

CC(O)(CS(=O)(=O)c1ccc(F)cc1)C(=O)Nc1ccc(C#N)c(C(F)(F)F)c1 (configuration not stated)
inactive: Potency [1] | Potency [4] | Potency [5] | Potency [7] | Potency [8] | Potency [9] | Potency [10] | Potency [11] | Potency [12] | Potency [16] | Potency [17]

CCOC(=O)COc1cc(-c2nn(C)c(OC(F)F)c2Cl)c(F)cc1Cl
inactive: Potency [2] | Potency [19] | max response [3] -5.9% | Potency [4] | Potency [5] | Potency [6] | Potency [7] | Potency [8] | Potency [18] | Potency [9] | Potency [10] | Potency [11] | Potency [12] | Potency [13] | Potency [14] | Potency [15] | Potency [17]

CC(=O)NC1CCSC1=O (configuration not stated)
inactive: Potency [2] | Potency [19] | max response [3] -1.76% | Potency [4] | Potency [5] | Potency [6] | Potency [7] | Potency [8] | Potency [18] | Potency [9] | Potency [10] | Potency [11] | Potency [12] | Potency [13] | Potency [14] | Potency [15] | Potency [16] | Potency [20] | Potency [17]

CCCCNP(N)(N)=S
inactive: Potency [2] | Potency [19] | max response [3] 0.198% | Potency [4] | Potency [5] | Potency [6] | Potency [7] | Potency [8] | Potency [18] | Potency [9] | Potency [10] | Potency [11] | Potency [12] | Potency [13] | Potency [14] | Potency [15] | Potency [16] | Potency [20] | Potency [17]

COC(=O)C(C)N(C(=O)Cc1ccccc1)c1c(C)cccc1C (configuration not stated)
inactive: Potency [1] | Potency [19] | Potency [4] | Potency [5] | Potency [6] | Potency [9] | Potency [10] | Potency [12] | Potency [13] | Potency [16] | Potency [17]
active: Potency [20] 21.9 µM
